Data from PubChem BioAssay AID624352 (Sanford-Burnham Center for Chemical Genomics, 2012).
The campaign covered roughly 360,000 compounds. About 2,600 (0.72%) were called active. The entries come from a sample that favours actives as a whole. Unmarked numbers belong to inactive results.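 Rule for the calls: active = inhibition of the luminescence signal of 40% or more relative to plate controls, in a single-dose primary screen at 18.75 µM; inactive = the rest.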

Experiment: HIF-2a reporter inhibitors, primary screen, luminescence, 786-0 RCC cells (AID 624352)
Details: 786-0 RCC cells HIF-2a reporter, luciferase luminescence, overnight; at 18.8 µM; stronger effect = higher value

SMILES | inhibition
Cc1cc(C)cc(N(CC(=O)NCCSCc2ccco2)S(C)(=O)=O)c1 | 15.8%
Cc1ccc(N(Cc2cc(=O)[nH]c3ccccc23)C(=O)CCl)cc1 | 45.7% (active)
CCCc1[nH]nc2c1C(c1ccc(Br)s1)C(C#N)=C(N)O2 (centres undefined) | 80.8% (active)
O=C(OC12CC3CC(CC(C3)C1)C2)c1ccc(NCc2cc(O)ccc2O)cc1 | 88.1% (active)
COCCn1c(SCC(=O)Nc2nc(C)cs2)nnc1C(C)C | 9.65%
CCOC(=O)C(=Cc1ccccc1OC)C(=O)OCC | 56.9% (active)
COc1ccc(-c2cnc3c(c2)C(=O)N([C@H](C)CO)C[C@@H](C)[C@H](CN(C)Cc2ccccc2)O3)cc1 | -3.08%
COCCn1c(SCC(=O)Nc2ccccc2F)nc2c(c1=O)SCC2 | 1.2%
CCc1ccc(CNC(=O)C2CC(=O)N(CCc3ccc(C)cc3)C2)cc1 (centres undefined) | -8.53%
COC(=O)c1c(NC(=O)CCCC(=O)O)sc2c1CCCCC2 | 50.8% (active)
Fc1ccc2c(c1)C(c1cccnc1)=NNC(c1cccs1)=N2 | 0.189%
COc1cc(OC)c(C2=NOC(C(=O)Nc3c(C)n(C)n(-c4ccccc4)c3=O)C2)cc1Cl (centres undefined) | 11.3%
O=C(COc1nsnc1N1CCOCC1)Nc1ccccc1Cl | -40.8%
O=C(CSc1c2c(nc3ccc(Cl)cc13)CCCC2)NCc1ccco1 | 17.8%
CC1(C)OC(=O)C2=C(C[C@@H](C3CCCC3)O[C@@H]2c2ccc(Cl)cc2)O1 | 8.87%
CNC(=O)NC(=O)C(C)N1CCN(C/C=C/c2ccccc2)CC1 (centres undefined) | 16.3%
Cc1cccc(NC(=O)C2CCCN(C(=O)Nc3ccc(F)cc3)C2)c1C (centres undefined) | 7.56%
CCOc1ccc(S(=O)(=O)N2CCC(C(=O)NCc3ccccn3)CC2)cc1Cl | 19.5%
Cc1n[nH]c(C)c1S(=O)(=O)N1CCCC(C(=O)Nc2ccc(Br)cc2)C1 (centres undefined) | 10.9%
COc1ccc(-c2onc3ccc(C(C)=O)cc23)cc1 | -105%

SMILES | inhibition
CCCCSc1[nH]c(=O)c(C(=O)OCC)cc1C#N | 5.92%
O=C(c1cn(-c2ccccc2)nc1-c1cccnc1)N1CCN(S(=O)(=O)c2ccccc2F)CC1 | 9.12%
Cc1cccc(NS(=O)(=O)c2ccc(C)c(C(=O)NCc3cccnc3)c2)c1 | 9.9%
c1ccc2cc(CCCc3cc4ccccc4cn3)ncc2c1 | -39.5%
C/C(=C\C(=O)c1ccccc1)Nc1cccc(O)c1 | -359%
O=C(CN1CCN(Cc2ccccc2)CC1)Nc1ccc(F)c(F)c1 | -1.13%
CCN1CCCC1CNC(=O)c1ccc2c(c1)NC(=O)/C(=C\c1ccccc1F)S2 (centres undefined) | -13.2%
CCOc1ccccc1NC(=O)C1CCCN(S(=O)(=O)c2ccccc2)C1 (centres undefined) | 6.68%
Oc1ccc(CNc2ccccc2O)cc1 | -142%
O=C(Nc1ccccc1C(=O)O)c1cc(S(=O)(=O)N2CCCCC2)cs1 | -9.72%
Cc1c(CCC(=O)O)c(=O)oc2c(C)c(OCc3ccccc3Cl)ccc12 | 44.6% (active)
O=C(CN1CCN(c2ccccn2)CC1)NCc1cccs1 | 4.32%
CC(C)(C)CC(=O)Nc1nc(C(N)Cc2ccc(C(F)(F)F)cc2)cs1 (centres undefined) | 11.1%
CC1CC(=O)Nc2ccccc2N1C(=O)COc1ccc2cc(Br)ccc2c1 (centres undefined) | 10.2%
O=C(COC(=O)CC1CC2CCC1C2)NC(=O)NC1CCCC1 (centres undefined) | 11.3%
CC1(C(=O)NS(=O)(=O)Cc2cccc(Cl)c2)CCN1C(=O)Cc1ccccc1 (centres undefined) | 12.1%
COc1cc(/C=C(\C#N)C(=O)Nc2ccc3ccccc3c2)c([N+](=O)[O-])cc1OC | 17%
COc1cccc2c(C)c(C(=O)O)[nH]c12 | 47% (active)
Cc1ccc(-c2cnc(NC(=O)CCC(=O)N(C)Cc3ccccc3)n2C)cc1 | -43.9%
NC[C@H](Cc1ccccc1)NCCc1cc(C(F)(F)F)cc(C(F)(F)F)c1 | 8.13%

SMILES | inhibition
O=c1oc2ccccc2cc1-c1cn(-c2ccccc2)c(=S)[nH]1 | 73.6% (active)
Cc1nc(C(=O)N2CCCC(C(=O)c3ccc(Cl)cc3)C2)cs1 (centres undefined) | 3.92%
Cc1ccc(NC(=S)NC(NC(=O)Cc2cccc3ccccc23)C(Cl)(Cl)Cl)cc1 (centres undefined) | 54.6% (active)
Cc1ccc(C)c(NC(=O)CN(C)C(=O)c2ccc3ncsc3c2)c1 | 5.94%
Cc1ccc(Cc2cncc(O)c2)cc1S(=O)(=O)O | 9.79%
COc1ccc(C2C(C#N)=C(N)Oc3n[nH]c(C)c32)cc1CN1CCN(c2ccc(F)cc2)CC1 (centres undefined) | 16.6%
C=CCn1c(C)cc(C2=NNC(=NCC)SC2)c1C | 92.7% (active)
Cc1cccc(C)c1NC(=O)CCS(=O)(=O)c1cccc2nsnc12 | 4.25%
C=CCOc1ccc(/C=C2\SC(=S)N(CCC(=O)O)C2=O)cc1 | 90.6% (active)
C/C(=N\NS(=O)(=O)c1ccc(Cl)cc1)c1ccc(NC(=O)c2ccco2)cc1 | -80.3%
CC(C)n1cnc2c(Nc3cccc(Cl)c3)nc(N(CCO)CCCO)nc21 | 51.3% (active)
Cc1ccc(S(=O)(=O)N(C)CC(=O)N2CCc3ccccc32)cc1 | -0.159%
Cc1ccc(CN(C(=O)c2sc3ccccc3c2Cl)C2CCS(=O)(=O)C2)cc1 (centres undefined) | 32%
O=C(CCCN1C(=O)/C(=C/c2ccco2)SC1=S)Nc1ccccc1 | 45.3% (active)
COC(=O)c1ccc(COC(=O)c2cnccn2)cc1 | 9.27%
O=C(O)CC(SCC(=O)Nc1ccc(Br)cc1)C(=O)O (centres undefined) | 2.54%
CC(=O)Nc1ccc(NC(=O)C(C)OC(=O)c2ccccc2C(=O)c2ccc(Cl)c([N+](=O)[O-])c2)cc1 (centres undefined) | 19.2%
COc1ccc(NC(=O)CN2C(=O)COc3ccc(S(=O)(=O)N4CCOCC4)cc32)cc1 | -0.73%
Cc1ccc(NC(=O)CCCNC(=O)c2ccc(Cl)cc2)cc1S(=O)(=O)N1CCOCC1 | 5.62%
